Consider 38 compounds from PubChem BioAssay (NCATS).

The structures appear in SMILES notation. Results filed as inconclusive are left out. Entries that show only a call come without a potency. Active and inactive are the calls of the source. The call rests on the fitted dose curve; in most records, active means well fitted cell-killing curve with a large enough effect; inconclusive means small, poorly fitted or top-dose-only effect; inactive means flat fitted curve, though single readings scatter.
Potency means the concentration at half of the fitted maximal effect.

The experiment can be described thus: qHTS assay to identify small molecule inhibitors of chordoma cells - UCH-2 (AID 1259356). The conditions noted are these: UCH-2 chordoma viability, CellTiter-Glo ATP luminescence, 48 h; series mostly up to 46.1 µM.
On to `C=C1[C@@H]2CC[C@@H](C2)C1(C)C`, for which the Potency result is “inactive”.

Consider `CC(=O)Nc1ccc(OC(C)=O)cc1`, for which the Potency result was “inactive”.

Turning to `NCCO/C=C/[C@H](N)C(=O)O`, the Potency entry was “inactive”.

As for `C#C[C@]1(O)CC[C@@H]2[C@H]3CCC4=CC(=O)CC[C@H]4[C@H]3C(=C)C[C@@]21CC`, the Potency entry was “inactive”.

For `CO/N=C(\C(=O)N[C@@H]1C(=O)N2C(C(=O)O)=CCS[C@H]12)c1csc(N)n1`, the Potency result is “inactive”.

As for `CC(C)=CCC/C(C)=C/C=C/C(C)=C/C=C/C(C)=C/C=C/C=C(C)/C=C/C=C(C)/C=C/C=C(\C)CCC=C(C)C`, the Potency entry was “inactive”.

In the case of `CCCc1ccc(C(=O)O)cc1`, the Potency entry was “inactive”.

Consider `CC1=CC(=C(c2ccc(N)cc2)c2ccc(N)cc2)C=CC1=N`, for which the Potency is 14.6 µM (active).

Consider `CNC(=O)[C@H](Cc1c[nH]c2ccccc12)NC(=O)[C@@H](CC(=O)NO)CC(C)C`, for which the Potency result is “inactive”.

As to `NS(=O)(=O)c1cc2c(cc1Cl)NC(Cc1ccccc1)NS2(=O)=O` (stereo not drawn), the Potency entry is “inactive”.

In the case of `CO/N=C(\C(=O)N[C@@H]1C(=O)N2C(C(=O)[O-])=C(C[n+]3cccc4c3CCC4)CS[C@H]12)c1csc(N)n1`, the Potency entry was “inactive”.

As for `CNC(=O)C[C@@H](N)C(=O)N[C@@H](C(=O)N[C@@H]1C(=O)N2[C@@H]1SC(C)(C)[C@@H]2C(=O)O)c1ccc(O)cc1`, the Potency entry was “inactive”.

On to `CC(C)(C)C(=O)OCC(=O)[C@H]1CC[C@H]2[C@@H]3CCC4=CC(=O)CC[C@]4(C)[C@H]3CC[C@]12C`, for which the Potency result is “inactive”.

With `Cc1cc(O)c2c(c1)O[C@@]1(C)CC[C@H]3C(C)(C)CCCC34CO[C@@H]2[C@H]41` (stereo partly drawn), the Potency result was “inactive”.

Regarding `O=C(OCc1ccccc1)c1ccc(O)cc1`, the Potency result was “inactive”.

Take `CC(C)c1ncc([N+](=O)[O-])n1C`: the Potency result is “inactive”.

On to `CCOC(=S)SSC(=S)OCC`, for which the Potency entry was “inactive”.

As for `O=C(O)CCC(=O)c1ccc(-c2ccccc2)cc1`, the Potency result is “inactive”.

For `CC(C)[C@H](N)C(=O)OCC(CO)OCn1cnc2c(=O)[nH]c(N)nc21` (stereo partly drawn), the Potency entry was “inactive”.

Regarding `CCCCC`, the Potency result was “inactive”.

Turning to `CC(C)OC(=O)Nc1ccc2nc(-c3cscn3)[nH]c2c1`, the Potency entry is “inactive”.

Turning to `S=C=Nc1ccc(N=C=S)cc1`, the Potency entry was “inactive”.

Regarding `O=C(NNCS(=O)(=O)O)c1ccncc1`, the Potency entry is “inactive”.

For `C=CCN1CCCC1CNC(=O)c1cc(S(N)(=O)=O)cc(OC)c1OC` (stereo not drawn), the Potency result is “inactive”.

As to `CO[C@H]1C=CO[C@@]2(C)Oc3c(C)c(O)c4c(O)c(cc(O)c4c3C2=O)NC(=O)/C(C)=C\C=C/[C@H](C)[C@H](O)[C@@H](C)[C@@H](O)[C@@H](C)[C@H](OC(C)=O)[C@@H]1C`, the Potency result is “inactive”.

Consider `CC1(O)CCC(C(C)(C)O)CC1` (stereo not drawn), for which the Potency result was “inactive”.

Take `Nc1ccc(N=Nc2ccccc2)c(N)n1`: the Potency entry was “inactive”.

On to `ClC(Cl)Cl`, for which the Potency entry was “inactive”.

As for `Oc1ccc(/C=C/c2cc(O)cc(O)c2)cc1`, the Potency result is “inactive”.

Regarding `OCl`, the Potency result was “inactive”.

Regarding `CC(=O)N[C@@H]1C(O[C@H]2O[C@H](C(=O)O)C(O)[C@H](O)[C@H]2O)[C@H](O)[C@@H](CO)O[C@H]1O[C@@H]1C(C(=O)O)O[C@@H](O[C@H]2[C@H](O)[C@@H](CO)OC(O)[C@@H]2NC(C)=O)[C@H](O)[C@H]1O` (stereo partly drawn), the Potency entry is “inactive”.

Turning to `O=P(O)(O)OC[C@H]1O[C@](O)(COP(=O)(O)O)[C@@H](O)[C@@H]1O`, the Potency entry is “inactive”.

On to `Oc1ccc(Cl)c2c1CCC2`, for which the Potency entry is “inactive”.

`Cc1c(O)c(=O)ccn1C`: the Potency entry was “inactive”.

As to `CCCCCCCCCCCCCCCC(=O)OC[C@H](COP(=O)([O-])OCC[N+](C)(C)C)OC(=O)CCCCCCCCCCCCCCC`, the Potency result was “inactive”.

As to `CC(=O)Oc1cccc2c1C(=O)c1c(OC(C)=O)cc(C(=O)O)cc1C2=O`, the Potency entry is “inactive”.

Consider `NC(=O)[C@@H]1CCCN1C(=O)[C@H](Cc1cnc[nH]1)NC(=O)[C@@H]1CCC(=O)N1`, for which the Potency entry was “inactive”.

Turning to `CN1c2c(nc(N)[nH]c2=O)NCC1CNc1ccc(C(=O)NC(CCC(=O)O)C(=O)O)cc1` (stereo not drawn), the Potency entry is “inactive”.
